# Compound activity from PubChem.
# Shown are actives, neighbours in structure and some others; about 7% of the full set was active somewhere.
# KLK7 zymogen act: activators of human kallikrein-7 zymogen; AID 652039; 0.9% of 370,000 active; purified proKLK7, EDANS-DABCYL substrate fluorescence; 100% is mature enzyme control, 0% vehicle; activation, % at 7 µM;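 active = activation above the mean of all tested compounds plus 3 SD, computed per campaign excluding outliers beyond control limits, cut at about 13% in these data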
# Target sequence (P49862 whole entry, looked up): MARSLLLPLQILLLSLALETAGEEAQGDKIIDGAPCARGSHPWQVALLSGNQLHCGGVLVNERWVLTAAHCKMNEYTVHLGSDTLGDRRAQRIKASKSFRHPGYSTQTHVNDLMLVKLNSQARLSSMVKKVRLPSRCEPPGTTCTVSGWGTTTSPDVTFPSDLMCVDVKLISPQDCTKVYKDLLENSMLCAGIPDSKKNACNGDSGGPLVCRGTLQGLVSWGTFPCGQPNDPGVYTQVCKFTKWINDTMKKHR
# rCAG binder-1: molecules binding r(CAG) RNA repeats; r(CAG) RNA repeat, TO-PRO-1 dye displacement fluorescence; inhibition, % at 3 µM; 1.3% of 370,000 active;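 active = inhibition above the plate cutoff, the mean of all test compounds on that plate plus 3 SD, cut at about 35% in these data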;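 note: 0% = DMSO alone and 100% = 100 µM mitoxantrone as full dye displacement; higher means more dye released from RNA so lower well fluorescence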
# ADAM17 inh: inhibitors of human ADAM17. P78536. recombinant ADAM17, EDANS/DABCYL FRET peptide cleavage. inhibition, % at 6.95 µM. 0.83% of 370,000 active;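 active = inhibition above the mean of compounds lying between control limits plus 3 SD, set per campaign, cut at about 8.5% in these data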;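 note: 0% = DMSO-only wells as the low control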
# NR3A LBD binder: modulators (binders) of human NR3A ligand-binding domain | NR3A LBD differential scanning fluorimetry, Tm shift; 0% = protein alone, 100% = glycine-bound protein | Tm shift relative to glycine control, % at 25 µM | 2.5% of 340,000 active | AID 1259313;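 active = melting temperature shift of at least 10% of the positive control shift, at one fixed dose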
# AHR activator: human AHR activation; P35869; AHR-responsive luciferase reporter cells, luminescence; activation, % at 5 µM; 2.5% of 320,000 active; AID 2796; in the data active = activation above about 47%;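 note: 0% = vehicle wells and 100% = reference agonist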
# ADAM10 inh: inhibitors of human ADAM10. O14672. recombinant ADAM10, EDANS/DABCYL FRET peptide cleavage, 3 h. inhibition, % at 7 µM. 0.62% of 370,000 active;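 active = inhibition above a per-campaign cutoff equal to the mean of compounds falling between control-based bounds plus 3 SD, cut at about 20% in these data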;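 note: 0% = DMSO wells while the 100% control is not disclosed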
# rCAG bind conf: r(CAG) RNA repeat binding, confirmation; shares compounds with rCAG binder-1; TO-PRO-1 dye displacement fluorescence; inhibition, % at 3 µM; 70% of 4,300 active;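 active = inhibition above a per-plate cutoff, the mean inhibition of sample wells plus 3 SD, cut at about 35% in these data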;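 note: loss of TO-PRO-1 fluorescence as compound displaces dye from 1x1 AA loop RNA; 0% = DMSO only wells and 100% = 100 µM mitoxantrone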
# DNA CAG counter: counter-screen for rCAG RNA binders: DNA CAG dye complex inhibitors. shares compounds with rCAG binder-1. d(CAG) DNA oligo TO-PRO-1 dye displacement, fluorescence. inhibition, % at 3 µM. 94% of 4,300 active. AID 652068;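 active = inhibition above its plate's cutoff, the mean test-well inhibition plus 3 SD, cut at about 4.8% in these data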;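 note: 0% = DNA dye mix with DMSO and 100% = 100 µM mitoxantrone; hits displace the dye from DNA and so lower well fluorescence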
# DNA CAG DR: DNA CAG dye complex inhibition, dose response counter-screen. shares compounds with rCAG binder-1. DNA CAG/GTC duplex TO-PRO-1 dye displacement fluorescence. IC50, µM. 20% of 250 active; in the data active = IC50 below about 10 µM
# dCAG DNA bind: DNA CAG dye complex inhibition, late stage dose response; shares compounds with rCAG binder-1; d(CAG) DNA duplex TO-PRO-1 dye displacement, fluorescence; IC50, µM; 80% of 30 active
# rCAG binder-2: r(CAG) repeat RNA binding, TO-PRO-1 displacement; shares compounds with rCAG binder-1; r(CAG) RNA TO-PRO-1 dye displacement, fluorescence; IC50, µM; 100% of 30 active; AID 720651
# An asterisk follows results filed as active; i = inactive; / = not tested or not shown. Unless noted, the rule behind the calls is not given here.
SMILES,KLK7 zymogen act,rCAG binder-1,ADAM17 inh,NR3A LBD binder,AHR activator,ADAM10 inh,rCAG bind conf,DNA CAG counter,others
CC(/C=C1\SC(=S)N(c2ccc(C(=O)O)cc2)C1=O)=C\c1ccccc1,0,55*,-4,4,0,9,84*,52*,
COc1ccc(C(=O)OCCN(C)C2CN(Cc3cn(Cc4cccc(F)c4)nn3)S(=O)(=O)C2)cc1OC (stereo not given),0,2,-7,/,/,-12,/,/,
O=C1NC(=S)S/C1=C\C=C\c1ccc([N+](=O)[O-])o1,0,67*,-5,4,/,-2,70*,36*,
Cc1ccc(NC(C)C(=O)N/N=C/c2c[nH]c3ccccc23)cc1 (stereo not given),0,2,5,-6,31,4,/,/,
Cc1cccc(-n2nc(C)c3c(C(=O)O)cc(-c4cccs4)nc32)c1,1,81*,-33,-16,3,-72,74*,34*,DNA CAG DR=6.3*;dCAG DNA bind=1.4*;rCAG binder-2=0.58*
CCCc1cc(=O)[nH]c(SCC(=O)Nc2nc3ccc(OCC)cc3s2)n1,0,49*,1,-14,33,1,40*,12*,
Cc1nnc(C)n1N=Cc1ccc(Cl)c([N+](=O)[O-])c1,-1,1,-2,/,/,-4,/,/,
CC1CCN(c2ccc(C(=O)O)cc2NS(=O)(=O)c2ccc(C(C)(C)C)cc2)CC1,0,64*,-1,/,/,-10,64*,26*,
COc1cc(OC)c(NC(=O)c2ccc3c(SCC(=O)O)c4c(nc3c2)CCCC4)cc1Cl,0,51*,0,-2,-7,2,62*,24*,
COc1ccc(/C=C2/SC(=S)N(c3ccc(S(=O)(=O)Nc4nccs4)cc3)C2=O)cc1,0,73*,1,7,-3,15,77*,44*,
O=C(Nc1ccc2ccccc2c1)c1ccc(NS(=O)(=O)c2ccc(Br)s2)cc1,0,71*,-2,21*,10,-7,88*,57*,
Clc1cccc(-c2nc3ccc(Br)cn3c2Cc2ccccc2)c1,0,50*,-5,/,/,-6,13,4,
O=C(COC(=O)Cc1n[nH]c(=O)c2ccccc12)Nc1c(Br)cc([N+](=O)[O-])cc1Br,1,7,2,1,/,-13,/,/,
CCCCOc1ccc(-c2c(C(=O)Nc3ccccc3)c(C)[nH]c(=S)c2C#N)cc1,0,60*,7,-24,2,18,36*,16*,
COc1ccc(CCN(Cc2cccs2)S(=O)(=O)c2ccc(C(=O)O)cc2)cc1OC,1,36*,-1,-2,-2,4,37*,5.5*,
Cc1cccc(N(CC(=O)NC(C)(C)C)C(=O)CS(=O)CC(=O)Nc2ccc3c(c2)OCO3)c1 (stereo not given),0,-3,-1,1,2,-10,/,/,
Cc1ccccc1/C=N\NC(=O)c1ccc(Cn2cccn2)o1,0,-1,-5,0,37,-3,/,/,
COC(=O)CC#C[C@H](C)[C@@H](NS(=O)(=O)c1ccc([N+](=O)[O-])cc1)C(C)(C)C,0,3,4,/,/,-5,/,/,
COC(=O)Cc1nnn2c1[C@H](C)[C@@H](OC)c1ccc(C(F)(F)F)cc1-2,0,-1,1,/,/,-19,/,/,
Cc1occc1C(=O)N/N=C/c1ccc(Br)s1,0,-2,-2,-2,2,-9,/,/,
NS(=O)(=O)c1ccc(N2N=C(c3ccccc3)CC2c2ccccc2)cc1 (stereo not given),-312,7,i,1,7,i,/,/,
CCC(NC(=O)Cn1c(-c2ccccc2)cc(C(C)=O)c1C)c1ccccc1 (stereo not given),1,3,0,/,/,-4,/,/,
CCc1nnc(NS(=O)(=O)c2ccc(N/C=C(\C=O)c3nc4cc(Cl)ccc4o3)cc2)s1,0,42*,-2,0,23,-4,76*,40*,
N#CC1=C(N)Oc2cc(N)ccc2C1c1ccc(Cl)cc1 (stereo not given),1,8,-1,-8,3,-5,/,/,
O=C(CCN1C(=O)S/C(=C/c2ccccc2)C1=O)Nc1ccc(O)c(C(=O)O)c1,0,56*,3,-7,0,5,40*,14*,
SMILES,KLK7 zymogen act,rCAG binder-1,ADAM17 inh,NR3A LBD binder,AHR activator,ADAM10 inh,rCAG bind conf,DNA CAG counter,others
O=C(N1CCC(Cc2ccccc2)CC1)n1ncc(C(O)(c2ccccc2)c2ccccc2)n1,/,/,4,/,/,10,/,/,
CCOC(=O)N1CCN(C(=O)C[C@@H]2C(=O)N3CCCC4=C3[C@@]2(C(=O)OCC)CCC4)CC1,0,-2,1,/,/,-3,/,/,
Cn1c(=O)c2c(-c3ccccc3)n(-c3cc(Cl)c([N+](=O)[O-])cc3O)cc2n(C)c1=O,0,43*,-2,/,/,-1,42*,11*,
CCNC(=S)NNC(=O)c1cc(-c2ccc(OCC)cc2)nc2ccccc12,11,43*,-67,1,-13,-187,48*,16*,
Cc1cccc(-n2c(O)c(C=Nc3cc(O)ccc3C)c3ccccc3c2=O)n1,3,10,-17,-2,1,-33,/,/,
CC(/C=C1\SC(=S)N(C(C(=O)O)C(C)C)C1=O)=C\c1ccccc1 (stereo not given),0,72*,1,-6,8,4,75*,31*,DNA CAG DR=i
O=C(OCc1cn(Cc2cccc(Cl)c2)nn1)N1CCCC1,0,2,-3,/,/,0,/,/,
COC(=O)C1CN(Cc2cn(Cc3ccc(F)cc3)nn2)CCS(=O)(=O)N1Cc1ccccc1 (stereo not given),0,4,-1,/,/,2,/,/,
O=S(=O)(c1ccc(F)cc1)N1CCN(C(=S)NCC2CCCO2)CC1 (stereo not given),0,-4,0,1,0,-8,/,/,
O=C(O)CN1C(=O)/C(=C\c2cccc(OCc3ccccc3)c2)SC1=S,1,81*,0,8,0,1,72*,35*,
